# Marburg entry inh: inhibitors of Marburg virus binding or cell entry; Marburg virus pseudotyped entry inhibition, cell reporter; Potency, µM (doses to about 37.8 µM), for the others: at the top dose activity change, negative = inhibition, most hits filed as inhibitors; actives 1.8% (n = 300,000); AID 540276; calls by dose curve; tested in HEK293 cells
# VACV Venus inh: vaccinia inhibition (Venus reporter). Vaccinia virus Venus reporter expression, fluorescence. Potency, µM (top dose mostly 36.5 µM), inactives show at the top dose activity change, negative = inhibition, hits mostly inhibitors. actives 0.46% (n = 330,000). AID 720580; calls by dose curve; tested in A549 cells; further: nearly all actives have a fitted effect of over 30% in size
# Sm TGR block: blocks Schistosoma mansoni thioredoxin glutathione reductase. Q962Y6. purified TGR, DTNB reduction, TNB absorbance 405 nm. Potency, µM (highest dose often 114 µM), inactives show at the top dose activity change, negative = inhibition, actives largely listed as inhibitors. actives 3% (n = 360,000); active means well fitted inhibition curve with a large enough effect; inconclusive means small, poorly fitted or top-dose-only effect; inactive means no such curve, though single readings can be large or run the other way; further: nearly all actives have a fitted effect of over 60% in size
#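 Kinetic colorimetric format: TGR-catalysed, NADPH-driven DTNB reduction monitored via TNB absorbance. Enzyme dispensed at 20 nM; compound exposure 15 min at room temperature before reaction start.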
# LASV entry inh: Lassa virus entry inhibition | Lassa virus pseudotype entry inhibition, cell reporter | Potency, µM (doses to about 37.9 µM), without a hit: top-dose activity change, negative = inhibition, actives largely listed as inhibitors | actives 1.2% (n = 300,000); calls by dose curve; tested in HEK293 cells; further: nearly all actives have a fitted effect of over 50% in size
# FMDV inh: blocks foot and mouth disease virus | actives 1.2% (n = 410,000) | Potency, µM (top dose mostly 57.9 µM), for the others: top-dose activity change, negative = inhibition, usual class: inhibitors | AID 1159524 | FMDV antiviral cell-based qHTS; calls by dose curve; tested in HEK293T cells; further: read-out not given here; nearly all actives have a fitted effect of over 45% in size
# Vaccinia mCherry: inhibitors of vaccinia virus infection (mCherry reporter signal) | Vaccinia virus mCherry reporter infection, fluorescence | Potency, µM (doses to about 36.5 µM), for inactives: at the highest dose activity change, negative = inhibition, hits mostly inhibitors | AID 720579 | actives 0.63% (n = 310,000); calls by dose curve; tested in A549 cells; further: nearly all actives have a fitted effect of over 35% in size
# * marks the source's active call; other numbers are inactive results; i = inactive; u = inconclusive; x = no result given; [ ] = another dose, or the depositor's remark. Only some compounds are listed: those with a hit (about 5.4% of all), similar ones and a draw of the others. On the % scale 0 is the no-effect control and ±100 the full control effect; potency means the concentration at half of the fitted maximal effect.
SMILES,Marburg entry inh,VACV Venus inh,Sm TGR block,LASV entry inh,FMDV inh,Vaccinia mCherry
O=[N+]([O-])c1ccc2c(c1)nc1n2CCN(c2ccccc2)C1,x,x,28µM*,x,-14%,x
Cn1c(=O)c2c(nc(CN3CCN(c4ccc(F)cc4)CC3)n2Cc2ccccc2F)n(C)c1=O,16µM*,x,13%[11.4 µM],-24%,2%,x
Cc1ccccc1Cn1nnc(-c2ccc(C(=O)O)cc2)n1,u,4%,-4%,0%,-1%,6%
CCn1c(SCC(=O)Nc2nc(-c3ccc(C)cc3)cs2)nnc1-c1ccccc1O,u,u,-2%,u,16µM*,x
O=C(Nc1cccc(Cl)c1)c1cnc2sc(N3CCCC3)nn2c1=O,x,u,1%,-9%[46.1 µM],u,u
CC(=O)N(C(C)=O)c1ncnc2c1c(-c1ccc(Cl)cc1)nn2C(C)(C)C,u,u,-12%,16µM*,u,u
CC(C)CNC(=O)COC(=O)c1c2c(nc3ccccc13)/C(=C\c1cccs1)CC2,-5%,u,x,u,60%,-20%
COc1cc(CN(C(=O)c2ccc(Cl)cc2)C2CCS(=O)(=O)C2)cc(OC)c1OC (configuration not stated),0%[46.1 µM],0%,18%,0%[46.1 µM],-2%,-8%
O=C(NC1(O)C(=O)c2ccccc2C1=O)c1ccccc1,-30%,7%,-13%,u,-8%,-12%
C[C@@H]1CC[C@H]2C(=O)O[C@@H](COc3ccc(C(C)(C)C)cc3)CN2[C@H]1c1ccc(Br)cc1,u,x,x,-26%[14.3 µM],x,x
Cc1ccc(N2CCN(CCCN3C(=O)C4CCCN4C3=O)CC2)cc1 (configuration not stated),1%,-9%,0%,-4%,-12%,-5%
O=C(CCl)Nc1cc(SCC(O)CO)cc([N+](=O)[O-])c1 (configuration not stated),u,4µM*,x,u,14µM*,2.8µM*
Cc1ccc(-c2c(C)n3c4c(=O)n(C)c(=O)n(C)c4nc3n2CCO)cc1,x,-24%,5%,u,18µM*,u
CCOc1ccc(N2C(=O)CC(NC3CCN(C(=O)c4cccc(Cl)c4)CC3)C2=O)cc1 (configuration not stated),7%[46.1 µM],6%,8%,0%[46.1 µM],3%,-10%
Cc1ccc(S(=O)(=O)Cc2nc(-c3ccc(C(=O)NCc4ccccc4C)cc3)oc2C)cc1,x,-13%,u,-1%[46.1 µM],-12%,-17%
O=C(CSc1nccc(=O)[nH]1)N1N=C2/C(=C/c3ccco3)CCCC2C1c1ccco1 (configuration not stated),-2%[46.1 µM],-15%,22µM*,-6%,-12%,-13%
Cc1cccc(NC(=O)CSc2ccc(-c3ccco3)nn2)c1,-6%,-18%,20µM*,0%,u,-2%
COc1ccc(/C=C\c2onc(C)c2S(=O)(=O)N2CCC(C(=O)Nc3cccc(OC)c3)CC2)cc1,u,-25%,-8%,u,14µM*,-22%
CN1CCCC1CN1CCCC1 (configuration not stated),x,-2%,x,x,-11%,-6%
Cc1ccc(S(=O)(=O)c2c(N)n(Cc3ccco3)c3nc4ccccc4nc23)cc1C,u,x,10µM*,-9%,41%,x
Cc1ccccc1NC(=O)CC1SC(=O)N(c2ccccc2)C1=O (configuration not stated),21%,13%,5µM*,2%,-6%,4%
Cc1ccc(S(=O)(=O)O/N=C2\CCCc3ccccc32)cc1,-9%,-9%,-26%,-5%,-4%,-8%
Fc1cccc(CN2CCN3CCCC3C2C2CCCCC2)c1 (configuration not stated),u,-29%,12%,-2%,u,x
Cn1c(=O)c(=O)n(C)c2cc(N3CCOCC3)c(NS(=O)(=O)c3ccc(F)c(Cl)c3)cc21,-10%[46.1 µM],u,-16%,-5%[46.1 µM],3%,11µM*
CC(C)c1ccc(-c2nc(C(N)=O)c3c(n2)n(-c2ccc4c(c2)OCO4)c(=O)n3C)cc1,x,-21%,3%,-9%[46.1 µM],0%,-2%
SMILES,Marburg entry inh,VACV Venus inh,Sm TGR block,LASV entry inh,FMDV inh,Vaccinia mCherry
Cc1ccc(C(=O)N(Cc2cc3cccc(C)c3nc2N2CCC(O)CC2)C2CC2)cc1,x,-23%,x,x,-13%,-23%
Oc1cc2c(cc1O)[C@H]1c3ccccc3CN[C@@H]1CC2,x,-7%,8.9µM*,x,x,i
COc1cc(-c2noc(CCC(=O)Nc3cc(C)ccc3C)n2)cc(OC)c1OC,-12%[46.1 µM],1%,3%,-14%[46.1 µM],-15%,-5%
CCC/C(O)=C1\C(=O)CC(C)(C)CC1=Nc1ccc(OC)cc1OC,2µM*,u,-3%,-24%,0%,x
CSc1nccc(-c2cc(Cl)c3c(c2)CC(CNC(=O)c2nonc2C)O3)n1 (configuration not stated),x,-22%,x,x,-13%,-2%
Cc1ccc(C)c(OCC(=O)N2CCN(Cc3ccc4c(c3)OCO4)CC2)c1,-14%,-8%,56µM*,-25%,-20%,-1%
CCOc1ccc(-c2ccc(SC)nn2)cc1,1.3µM*,-1%,-1%,2.8µM*,-78%,-8%
COc1ccc(C(=O)N2CCC3(CC2)OCCO3)cc1,0%[46.1 µM],-18%,-21%,-5%[46.1 µM],-2%,-23%
COc1ccc(-[n+]2c(-c3ccccc3)cc(-c3ccccc3)cc2-c2ccccc2)cc1,x,u,-16%,x,3.2µM*,u
Cc1oc2ncn(CC(C)C)c(=O)c2c1C(=O)NCCc1ccc(Cl)cc1,x,0%,9%,-6%[46.1 µM],-4%,-16%
CCOC(=O)c1c(NC(=O)c2ccco2)sc2c1CCCCC2,u,-10%,0%,0%,x,i
COc1ccc(OC)c(CNS(=O)(=O)c2cc(-c3onc(C)c3C)ccc2C)c1,x,-7%,1%,-12%[46.1 µM],11%,-5%
Cc1ccc(S(=O)(=O)n2nc(-n3c(C)ccc3C)c3c(F)cccc32)c2ccccc12,11µM*,20%,1%,-20%[46.1 µM],-13%,-13%
COCCN(C(=O)CCl)C(C(=O)NC1CCCCC1)c1ccccc1C (configuration not stated),8.9µM*,u,3.5µM*,u,20µM*,u
Cc1ccc(-c2csc(Nc3ccc(S(N)(=O)=O)cc3)n2)o1,22%[46.1 µM],-9%,1.8µM*,5%,u,-20%
CCOc1ccc(OCC(=O)N2CCOCC2)cc1,9%[46.1 µM],-1%,-16%,0%,7%,x
O=C1C2CCCCN2C(=O)N1CCCCN1CCN(c2ccc([N+](=O)[O-])cc2)CC1 (configuration not stated),u,-1%,-5%,-14%,20µM*,x
O=C(O)c1ccc(C[n+]2c(-c3ccccc3)csc2Nc2ccccc2)cc1,-17%,4%,-19%,1%,-26%,-8%
COc1ccc(CN2CCC3(CCC(CNC(=O)c4ccnn4C)O3)CC2)c(C)c1C (configuration not stated),x,-12%,x,x,-4%,i
CC(=O)Nc1ccc(-n2c(CCC(=O)O)ccc2-c2ccc(Br)cc2)cc1,9%[46.1 µM],0%,35µM*,-13%[46.1 µM],-23%,-5%
CCCCCCN1C[C@@H](n2cc(-c3ccc(F)cc3)nn2)[C@H](O)C[C@@H]1c1ccccc1,x,-24%,x,x,-10%,i
CCCN1CNc2c(c(=O)[nH]c(=S)n2CCc2ccccc2OC)C1,x,-13%,x,x,x,-10%
COC(C/C=C/C(=O)[C@H](C)OCc1ccccc1)OC,x,-2%,x,x,35µM*,-16%
COc1ccc(N2CC(C(=O)NCc3ccco3)CC2=O)cc1 (configuration not stated),0%[46.1 µM],8%,20µM*,-9%[46.1 µM],-2%,-11%
Cc1ccc(/C=C/C(=O)c2ccccc(=O)c2O)cc1C,16µM*,-23%,32µM*,u,u,u
CCn1ncc(Cl)c1C(=O)NC(=S)Nc1ccccc1Br,6%,-6%,28µM*,-23%,-26%,0%
